# Laboratory results from the supplement of paper PMC11732987, “Enantioselective OTUD7B fragment discovery through chemoproteomics screening and high-throughput optimisation” (Communications Chemistry, 2025).
# A number with no mark means an inactive call.
# Experiments:
# Experiment in all cases: log2 ratio of Biotin-Ahx-Ub-VS probe labelling (fragment/DMSO); higher = less target engagement (more negative = stronger competition), active = hit call of the paper (q ≤ 0.05, log2 ratio ≤ -1)
# Conditions in all cases: compound concentration: 200 uM; treatment time: 3 h
# USP42 = biological target: T1, USP42 (UniProt Q9H9J4)
# T1 sequence (whole entry): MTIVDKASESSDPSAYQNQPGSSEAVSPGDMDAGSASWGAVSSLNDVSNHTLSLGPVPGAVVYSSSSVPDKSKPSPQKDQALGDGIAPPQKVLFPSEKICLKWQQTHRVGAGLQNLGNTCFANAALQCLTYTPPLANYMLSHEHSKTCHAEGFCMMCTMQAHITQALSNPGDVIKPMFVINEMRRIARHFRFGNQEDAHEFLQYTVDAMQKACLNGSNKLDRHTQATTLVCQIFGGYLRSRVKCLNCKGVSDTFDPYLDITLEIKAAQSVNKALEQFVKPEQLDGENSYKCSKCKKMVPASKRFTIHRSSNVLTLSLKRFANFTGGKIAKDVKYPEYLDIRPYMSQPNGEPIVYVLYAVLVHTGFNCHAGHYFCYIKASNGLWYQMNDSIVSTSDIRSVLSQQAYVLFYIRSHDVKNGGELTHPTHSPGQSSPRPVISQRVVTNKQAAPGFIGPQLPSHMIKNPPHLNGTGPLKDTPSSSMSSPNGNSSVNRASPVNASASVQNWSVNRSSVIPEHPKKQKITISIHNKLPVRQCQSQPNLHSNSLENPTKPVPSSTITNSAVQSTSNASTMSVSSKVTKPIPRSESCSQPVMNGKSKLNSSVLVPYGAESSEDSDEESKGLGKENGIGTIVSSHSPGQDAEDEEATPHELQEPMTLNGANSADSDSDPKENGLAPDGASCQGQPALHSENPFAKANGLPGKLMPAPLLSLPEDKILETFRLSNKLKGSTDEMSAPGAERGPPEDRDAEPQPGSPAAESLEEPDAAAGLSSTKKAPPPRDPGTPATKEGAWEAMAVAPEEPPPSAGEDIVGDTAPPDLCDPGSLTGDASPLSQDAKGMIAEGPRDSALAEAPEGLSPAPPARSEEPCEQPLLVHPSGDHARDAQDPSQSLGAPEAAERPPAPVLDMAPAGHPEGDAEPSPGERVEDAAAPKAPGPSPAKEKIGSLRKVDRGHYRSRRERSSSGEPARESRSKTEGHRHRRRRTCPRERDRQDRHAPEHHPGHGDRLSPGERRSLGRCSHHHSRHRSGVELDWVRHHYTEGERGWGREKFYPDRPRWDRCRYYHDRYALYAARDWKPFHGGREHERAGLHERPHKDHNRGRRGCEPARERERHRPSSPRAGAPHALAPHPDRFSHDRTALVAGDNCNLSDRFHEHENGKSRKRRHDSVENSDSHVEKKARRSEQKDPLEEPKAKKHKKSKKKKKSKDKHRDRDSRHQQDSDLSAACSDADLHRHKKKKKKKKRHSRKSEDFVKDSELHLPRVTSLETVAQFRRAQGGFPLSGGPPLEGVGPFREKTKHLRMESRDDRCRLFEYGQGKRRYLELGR
# Outline: (§1)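 HEK293T lysate in Tris/CHAPS/IGEPAL buffer with protease inhibitors (495 µg per sample) was given fragment at 200 µM or vehicle for 3 h, in triplicate. It then received Biotin-Ahx-Ub-VS at 0.5 µM final for 1 h. Labelled DUBs were NeutrAvidin-enriched, digested with LysC and trypsin, and run by diaPASEF LC-MS/MS. Values are average log2 fragment/vehicle ratios by unpaired t-test on global-median-normalised Spectronaut quantities of proteins with ≥2 unique peptides.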
# USP46 = USP46 (UniProt P62068)
# USP46, sequence (P62068 whole entry): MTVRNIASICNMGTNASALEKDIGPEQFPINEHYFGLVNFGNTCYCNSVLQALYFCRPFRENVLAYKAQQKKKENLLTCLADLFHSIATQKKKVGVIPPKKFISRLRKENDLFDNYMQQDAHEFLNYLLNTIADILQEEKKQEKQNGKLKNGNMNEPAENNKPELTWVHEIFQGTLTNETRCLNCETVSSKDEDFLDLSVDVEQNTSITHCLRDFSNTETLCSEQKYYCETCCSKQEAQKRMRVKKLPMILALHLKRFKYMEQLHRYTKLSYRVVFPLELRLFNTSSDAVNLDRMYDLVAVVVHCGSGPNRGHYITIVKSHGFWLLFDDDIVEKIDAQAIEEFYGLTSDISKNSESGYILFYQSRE
# Outline: as §1
# USP47 = biological target: T2, USP47 (UniProt Q96K76)
# T2 sequence (whole entry): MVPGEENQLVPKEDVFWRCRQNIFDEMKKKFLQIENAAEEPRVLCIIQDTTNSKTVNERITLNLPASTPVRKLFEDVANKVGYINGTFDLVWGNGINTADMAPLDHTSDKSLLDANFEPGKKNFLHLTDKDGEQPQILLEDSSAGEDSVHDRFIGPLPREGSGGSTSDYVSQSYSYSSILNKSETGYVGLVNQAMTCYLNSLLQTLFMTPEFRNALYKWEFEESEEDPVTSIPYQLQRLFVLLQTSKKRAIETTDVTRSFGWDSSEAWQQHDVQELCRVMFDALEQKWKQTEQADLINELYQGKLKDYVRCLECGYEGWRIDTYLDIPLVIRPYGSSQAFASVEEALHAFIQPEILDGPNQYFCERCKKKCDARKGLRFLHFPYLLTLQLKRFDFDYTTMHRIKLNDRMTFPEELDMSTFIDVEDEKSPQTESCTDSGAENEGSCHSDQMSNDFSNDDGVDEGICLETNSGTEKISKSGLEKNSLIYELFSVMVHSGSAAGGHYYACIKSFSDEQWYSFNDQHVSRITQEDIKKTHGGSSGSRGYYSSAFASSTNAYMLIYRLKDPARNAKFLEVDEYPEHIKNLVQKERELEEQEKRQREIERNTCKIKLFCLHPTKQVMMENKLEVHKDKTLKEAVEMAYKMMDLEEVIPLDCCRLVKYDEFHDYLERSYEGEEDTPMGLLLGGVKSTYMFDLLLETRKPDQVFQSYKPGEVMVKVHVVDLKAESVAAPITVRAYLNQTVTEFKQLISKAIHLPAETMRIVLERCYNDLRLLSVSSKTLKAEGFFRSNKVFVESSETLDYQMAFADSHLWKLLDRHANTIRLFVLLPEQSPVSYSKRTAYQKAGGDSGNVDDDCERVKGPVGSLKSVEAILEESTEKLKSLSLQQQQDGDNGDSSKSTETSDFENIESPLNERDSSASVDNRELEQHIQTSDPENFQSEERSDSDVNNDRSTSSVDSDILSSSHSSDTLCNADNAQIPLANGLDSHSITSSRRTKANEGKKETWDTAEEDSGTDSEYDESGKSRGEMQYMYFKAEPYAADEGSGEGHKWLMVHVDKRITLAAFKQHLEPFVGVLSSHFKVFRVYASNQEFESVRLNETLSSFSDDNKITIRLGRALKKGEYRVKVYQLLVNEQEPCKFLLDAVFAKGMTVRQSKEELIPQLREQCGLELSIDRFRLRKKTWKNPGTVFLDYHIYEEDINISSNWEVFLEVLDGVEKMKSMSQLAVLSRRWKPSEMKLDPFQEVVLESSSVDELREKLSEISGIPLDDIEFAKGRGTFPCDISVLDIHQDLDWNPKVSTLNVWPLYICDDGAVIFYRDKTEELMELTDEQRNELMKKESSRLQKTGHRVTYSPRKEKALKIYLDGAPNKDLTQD
# Outline: as §1
# USP48 = biological target: T3, USP48 (UniProt Q86UV5)
# T3 sequence (whole entry): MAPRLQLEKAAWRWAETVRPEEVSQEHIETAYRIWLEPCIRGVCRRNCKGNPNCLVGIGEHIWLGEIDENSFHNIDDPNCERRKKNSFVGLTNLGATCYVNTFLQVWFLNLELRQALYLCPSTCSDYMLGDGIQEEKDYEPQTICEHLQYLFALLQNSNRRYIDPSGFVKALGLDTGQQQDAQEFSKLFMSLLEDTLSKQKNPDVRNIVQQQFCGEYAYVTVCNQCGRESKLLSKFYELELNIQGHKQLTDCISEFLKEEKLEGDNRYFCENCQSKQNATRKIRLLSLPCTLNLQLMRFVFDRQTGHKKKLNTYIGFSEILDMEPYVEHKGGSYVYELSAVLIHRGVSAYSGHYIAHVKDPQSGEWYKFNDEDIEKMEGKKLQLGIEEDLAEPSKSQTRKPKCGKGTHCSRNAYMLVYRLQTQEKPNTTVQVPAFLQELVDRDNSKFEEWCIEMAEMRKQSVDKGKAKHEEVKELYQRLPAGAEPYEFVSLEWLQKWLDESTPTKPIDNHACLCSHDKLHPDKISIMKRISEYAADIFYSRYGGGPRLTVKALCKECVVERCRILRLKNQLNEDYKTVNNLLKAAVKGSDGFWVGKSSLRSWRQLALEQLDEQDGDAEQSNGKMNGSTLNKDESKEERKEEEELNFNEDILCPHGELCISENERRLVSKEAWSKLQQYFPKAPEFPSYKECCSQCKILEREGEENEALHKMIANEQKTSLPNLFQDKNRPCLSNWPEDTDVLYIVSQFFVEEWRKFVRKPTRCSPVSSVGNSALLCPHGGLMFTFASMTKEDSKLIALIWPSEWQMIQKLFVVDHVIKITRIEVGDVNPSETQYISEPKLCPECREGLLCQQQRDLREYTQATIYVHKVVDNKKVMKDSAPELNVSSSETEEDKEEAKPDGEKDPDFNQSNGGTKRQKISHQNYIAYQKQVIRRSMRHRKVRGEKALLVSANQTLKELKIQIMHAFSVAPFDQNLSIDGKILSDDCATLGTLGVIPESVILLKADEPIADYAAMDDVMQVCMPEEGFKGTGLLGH
# Outline: as §1
# USP5 = biological target: T4, USP5 (UniProt P45974)
# T4 sequence (whole entry): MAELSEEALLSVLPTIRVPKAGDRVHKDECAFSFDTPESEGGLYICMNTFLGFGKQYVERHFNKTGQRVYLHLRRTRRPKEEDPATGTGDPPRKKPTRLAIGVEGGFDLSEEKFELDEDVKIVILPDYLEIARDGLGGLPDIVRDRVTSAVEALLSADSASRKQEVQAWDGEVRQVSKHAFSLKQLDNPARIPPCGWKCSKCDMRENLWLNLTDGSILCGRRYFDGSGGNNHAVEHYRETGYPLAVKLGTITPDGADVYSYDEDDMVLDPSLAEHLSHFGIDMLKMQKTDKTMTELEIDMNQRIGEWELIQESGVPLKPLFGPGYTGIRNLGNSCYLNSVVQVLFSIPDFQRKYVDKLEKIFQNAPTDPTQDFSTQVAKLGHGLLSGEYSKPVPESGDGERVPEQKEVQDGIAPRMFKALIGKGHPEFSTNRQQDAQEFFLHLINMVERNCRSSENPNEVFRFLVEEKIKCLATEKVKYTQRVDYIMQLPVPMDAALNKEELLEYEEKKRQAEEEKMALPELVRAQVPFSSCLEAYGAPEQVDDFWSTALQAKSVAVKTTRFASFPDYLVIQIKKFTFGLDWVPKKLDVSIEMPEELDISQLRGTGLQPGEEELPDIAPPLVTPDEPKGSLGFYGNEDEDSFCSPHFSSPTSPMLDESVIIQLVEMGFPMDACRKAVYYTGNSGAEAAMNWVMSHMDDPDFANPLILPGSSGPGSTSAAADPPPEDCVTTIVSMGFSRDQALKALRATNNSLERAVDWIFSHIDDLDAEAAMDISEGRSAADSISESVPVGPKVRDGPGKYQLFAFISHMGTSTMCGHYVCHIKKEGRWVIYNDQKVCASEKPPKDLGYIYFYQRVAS
# Outline: as §1
# USP54 = USP54 (UniProt Q70EL1)
# USP54, sequence (Q70EL1 whole entry): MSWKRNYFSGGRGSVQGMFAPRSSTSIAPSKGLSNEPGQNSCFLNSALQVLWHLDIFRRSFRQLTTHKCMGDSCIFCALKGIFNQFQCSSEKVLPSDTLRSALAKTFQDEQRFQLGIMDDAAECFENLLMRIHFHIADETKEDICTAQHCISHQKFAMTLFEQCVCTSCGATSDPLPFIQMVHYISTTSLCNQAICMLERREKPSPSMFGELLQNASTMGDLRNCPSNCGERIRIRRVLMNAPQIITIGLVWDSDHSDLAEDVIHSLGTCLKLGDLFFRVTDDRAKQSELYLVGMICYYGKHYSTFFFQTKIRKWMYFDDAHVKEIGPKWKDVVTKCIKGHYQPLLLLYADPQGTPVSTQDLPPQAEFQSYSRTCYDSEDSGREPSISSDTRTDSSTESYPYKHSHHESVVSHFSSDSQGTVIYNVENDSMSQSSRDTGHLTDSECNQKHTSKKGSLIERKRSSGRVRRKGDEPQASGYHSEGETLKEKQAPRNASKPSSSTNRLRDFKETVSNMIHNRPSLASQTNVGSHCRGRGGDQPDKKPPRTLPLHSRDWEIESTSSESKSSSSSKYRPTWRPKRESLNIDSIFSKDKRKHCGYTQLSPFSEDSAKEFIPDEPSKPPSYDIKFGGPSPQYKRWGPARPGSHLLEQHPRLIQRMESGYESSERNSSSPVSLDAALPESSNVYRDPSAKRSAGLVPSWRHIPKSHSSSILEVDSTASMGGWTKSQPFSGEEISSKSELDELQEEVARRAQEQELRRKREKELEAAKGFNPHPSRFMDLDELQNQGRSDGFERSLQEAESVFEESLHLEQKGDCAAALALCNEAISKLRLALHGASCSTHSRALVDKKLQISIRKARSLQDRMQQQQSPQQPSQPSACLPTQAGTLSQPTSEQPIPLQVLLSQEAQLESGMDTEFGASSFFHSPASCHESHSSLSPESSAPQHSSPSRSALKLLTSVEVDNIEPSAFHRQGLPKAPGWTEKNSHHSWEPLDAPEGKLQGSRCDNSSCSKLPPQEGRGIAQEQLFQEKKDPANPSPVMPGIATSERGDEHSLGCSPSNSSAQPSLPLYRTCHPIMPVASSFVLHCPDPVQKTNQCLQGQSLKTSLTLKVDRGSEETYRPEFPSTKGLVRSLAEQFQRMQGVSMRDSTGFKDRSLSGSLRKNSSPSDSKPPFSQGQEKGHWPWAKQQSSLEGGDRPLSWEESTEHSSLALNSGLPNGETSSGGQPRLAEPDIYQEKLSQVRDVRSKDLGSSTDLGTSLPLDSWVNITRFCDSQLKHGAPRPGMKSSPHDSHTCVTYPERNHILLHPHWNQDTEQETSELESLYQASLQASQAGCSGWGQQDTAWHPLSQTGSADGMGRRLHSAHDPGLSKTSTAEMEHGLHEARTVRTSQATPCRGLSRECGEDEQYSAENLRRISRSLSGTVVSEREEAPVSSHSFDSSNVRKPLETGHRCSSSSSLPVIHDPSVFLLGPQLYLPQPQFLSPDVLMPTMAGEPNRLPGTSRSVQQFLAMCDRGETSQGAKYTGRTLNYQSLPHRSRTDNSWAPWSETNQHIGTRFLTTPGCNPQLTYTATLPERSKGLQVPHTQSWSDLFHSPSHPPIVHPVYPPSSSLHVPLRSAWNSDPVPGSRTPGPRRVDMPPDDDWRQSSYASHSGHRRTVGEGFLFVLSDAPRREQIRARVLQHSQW
# Outline: as §1
# USP7 = USP7 (UniProt Q93009)
# USP7, sequence (Q93009 whole entry, looked up): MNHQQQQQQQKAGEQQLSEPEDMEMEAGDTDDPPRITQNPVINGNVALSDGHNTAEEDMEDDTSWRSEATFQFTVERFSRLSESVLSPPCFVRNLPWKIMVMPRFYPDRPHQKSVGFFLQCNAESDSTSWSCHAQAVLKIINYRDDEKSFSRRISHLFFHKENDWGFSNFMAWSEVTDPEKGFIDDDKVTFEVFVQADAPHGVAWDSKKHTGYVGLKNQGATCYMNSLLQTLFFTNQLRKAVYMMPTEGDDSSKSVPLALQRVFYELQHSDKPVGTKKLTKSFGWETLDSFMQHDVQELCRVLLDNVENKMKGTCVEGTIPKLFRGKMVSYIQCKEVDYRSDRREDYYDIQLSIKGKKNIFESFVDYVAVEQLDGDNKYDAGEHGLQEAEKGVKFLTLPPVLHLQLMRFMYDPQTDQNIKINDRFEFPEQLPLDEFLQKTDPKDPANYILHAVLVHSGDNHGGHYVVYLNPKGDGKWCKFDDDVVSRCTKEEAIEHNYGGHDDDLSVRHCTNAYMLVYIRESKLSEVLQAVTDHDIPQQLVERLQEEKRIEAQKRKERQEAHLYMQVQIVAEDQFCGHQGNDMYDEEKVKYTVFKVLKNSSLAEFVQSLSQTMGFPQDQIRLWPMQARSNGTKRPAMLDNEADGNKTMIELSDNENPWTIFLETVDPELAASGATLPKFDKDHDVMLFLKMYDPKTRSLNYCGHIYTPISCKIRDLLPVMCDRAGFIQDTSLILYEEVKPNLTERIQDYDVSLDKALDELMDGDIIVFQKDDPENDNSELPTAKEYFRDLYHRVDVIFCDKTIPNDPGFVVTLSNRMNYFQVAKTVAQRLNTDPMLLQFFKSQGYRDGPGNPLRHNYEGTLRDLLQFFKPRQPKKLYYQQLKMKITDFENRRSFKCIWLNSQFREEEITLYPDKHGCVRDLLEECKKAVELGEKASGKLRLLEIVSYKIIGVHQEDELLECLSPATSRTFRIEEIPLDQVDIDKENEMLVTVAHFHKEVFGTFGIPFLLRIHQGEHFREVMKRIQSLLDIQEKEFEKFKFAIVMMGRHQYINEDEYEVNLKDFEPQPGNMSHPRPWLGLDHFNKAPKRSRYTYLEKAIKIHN
# Outline: as §1
# USP8 = biological target: T5, USP8 (UniProt P40818)
# T5 sequence (whole entry): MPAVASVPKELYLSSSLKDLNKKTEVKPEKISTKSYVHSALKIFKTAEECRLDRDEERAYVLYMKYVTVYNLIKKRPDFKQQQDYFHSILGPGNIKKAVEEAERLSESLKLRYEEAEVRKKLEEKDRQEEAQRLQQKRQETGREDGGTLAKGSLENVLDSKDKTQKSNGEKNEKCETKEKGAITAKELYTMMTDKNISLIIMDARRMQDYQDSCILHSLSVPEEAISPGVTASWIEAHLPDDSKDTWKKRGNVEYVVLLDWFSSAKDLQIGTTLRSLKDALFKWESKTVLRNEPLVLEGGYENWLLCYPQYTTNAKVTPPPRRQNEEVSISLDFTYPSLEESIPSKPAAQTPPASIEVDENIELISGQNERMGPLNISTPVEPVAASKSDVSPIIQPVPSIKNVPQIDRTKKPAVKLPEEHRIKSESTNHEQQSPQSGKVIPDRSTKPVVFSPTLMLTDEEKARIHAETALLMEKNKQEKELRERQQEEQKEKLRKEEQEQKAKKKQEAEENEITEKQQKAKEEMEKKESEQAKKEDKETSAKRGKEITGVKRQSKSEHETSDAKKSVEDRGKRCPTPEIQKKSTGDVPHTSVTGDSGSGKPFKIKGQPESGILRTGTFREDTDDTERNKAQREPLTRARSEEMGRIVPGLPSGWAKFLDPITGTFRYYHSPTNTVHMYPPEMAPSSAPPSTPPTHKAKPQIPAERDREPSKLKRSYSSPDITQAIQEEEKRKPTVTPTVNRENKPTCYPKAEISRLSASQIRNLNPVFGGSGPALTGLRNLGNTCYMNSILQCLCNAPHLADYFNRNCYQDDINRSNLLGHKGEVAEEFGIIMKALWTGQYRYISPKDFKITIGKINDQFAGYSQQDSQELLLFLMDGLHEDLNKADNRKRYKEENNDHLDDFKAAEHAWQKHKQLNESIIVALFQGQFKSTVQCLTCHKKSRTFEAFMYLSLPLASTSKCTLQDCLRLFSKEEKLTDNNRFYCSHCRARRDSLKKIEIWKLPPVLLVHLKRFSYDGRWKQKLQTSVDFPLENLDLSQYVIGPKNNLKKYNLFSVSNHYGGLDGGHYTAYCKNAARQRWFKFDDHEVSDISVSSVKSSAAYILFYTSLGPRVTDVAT
# Outline: as §1
# USP9X = USP9X (UniProt Q93008)
# Outline: as §1
# UniProt O00487 = biological target: UniProt O00487
# UniProt O00487, sequence (O00487 whole entry): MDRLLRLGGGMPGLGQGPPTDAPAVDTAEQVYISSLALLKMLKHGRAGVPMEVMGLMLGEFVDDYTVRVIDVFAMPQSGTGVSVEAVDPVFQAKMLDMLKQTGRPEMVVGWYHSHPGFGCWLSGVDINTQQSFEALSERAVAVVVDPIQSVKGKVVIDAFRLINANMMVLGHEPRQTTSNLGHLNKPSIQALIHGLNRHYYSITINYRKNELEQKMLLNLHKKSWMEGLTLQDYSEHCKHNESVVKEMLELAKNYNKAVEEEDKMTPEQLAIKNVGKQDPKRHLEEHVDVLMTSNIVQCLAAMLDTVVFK
# Outline: as §1
structure (smiles),measurement,setting,value
O=C(CCl)Nc1cc2c(cc1Cl)OCCO2,log2 ratio of Biotin-Ahx-Ub-VS probe labelling,USP42,0.233
same,log2 ratio of Biotin-Ahx-Ub-VS probe labelling,USP46,0.0711
same,log2 ratio of Biotin-Ahx-Ub-VS probe labelling,USP47,-0.426
same,log2 ratio of Biotin-Ahx-Ub-VS probe labelling,USP48,-1.05 (active)
same,log2 ratio of Biotin-Ahx-Ub-VS probe labelling,USP5,0.0658
same,log2 ratio of Biotin-Ahx-Ub-VS probe labelling,USP54,0.291
same,log2 ratio of Biotin-Ahx-Ub-VS probe labelling,USP7,-0.216
same,log2 ratio of Biotin-Ahx-Ub-VS probe labelling,USP8,-0.226
same,log2 ratio of Biotin-Ahx-Ub-VS probe labelling,USP9X,-0.246
same,log2 ratio of Biotin-Ahx-Ub-VS probe labelling,UniProt O00487,-0.0671
